# In PubChem BioAssay (Tox21):
# Records with an inconclusive call do not appear. A call without a number means that no potency is given here. Activity calls are given as the source filed them. The call rests on the fitted dose curve.
# Experiment: G protein-coupled receptor (GPCR) small molecule agonists, calcium flux assay: HEK293 wild type cell line counter screen (AID 1920065); further: potency means the concentration at half of the fitted maximal effect
# Settings: HEK293 WT calcium flux, fluorescence, agonist mode; series mostly up to 57.6 µM
# In short: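 Cells were plated and cultured 18 h at 37 C/5% CO2, then loaded with calcium dye for 1 h at 37 C. Compounds in DMSO were pin-transferred in agonist mode, and fluorescence (Ex/Em 480/540) was read kinetically for 3 min at 1 s intervals.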
row,Compound,Potency
1,CCOP(=S)(Oc1ccc([N+](=O)[O-])cc1)c1ccccc1 (configuration not stated),inactive
2,OC(c1ccc(Cl)cc1)(c1ccc(Cl)cc1)C(Cl)(Cl)Cl,inactive
3,O=C1NCN(c2ccccc2)C12CCN(CCCOc1ccc(F)cc1)CC2,10.7 µM (active)

# Experiment: p53 small molecule agonists, cell-based qHTS assay with human liver microsomes (AID 1963577)
# Settings: HCT-116 p53RE-bla with human liver microsomes, ratio, 16 h; series mostly up to 66 µM
# In short: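 Cells carrying a p53-responsive bla reporter were rested 5 h (37 C, 5% CO2) before compound transfer. Human liver microsomes plus NADPH, 0.5 mg/mL final apiece, supplied metabolism during the 16 h 37 C exposure.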
row,Compound,Potency
1,COC(=O)C(C)N(C(=O)c1ccco1)c1c(C)cccc1C (configuration not stated),inactive
2,O=c1ssc(Cl)c1Cl,inactive
3,CC(C)(C)C(O)/C(=C\c1ccc(Cl)cc1Cl)n1cncn1 (configuration not stated),inactive
4,NC1CCC(CC2CCC(N)CC2)CC1 (configuration not stated),inactive
5,O=[N+]([O-])c1ccc(Oc2ccc(C(F)(F)F)cc2[N+](=O)[O-])cc1,inactive
6,CCCN(CC1CC1)c1c([N+](=O)[O-])cc(C(F)(F)F)cc1[N+](=O)[O-],inactive
7,OCC(c1ccc(Cl)cc1)c1ccc(Cl)cc1,inactive
8,CC(C)C1CCC(Cc2ccc(Cl)cc2)C1(O)Cn1cncn1 (configuration not stated),inactive
9,O=C(N[C@H](c1ccccc1)[C@@H]1CN2CCC1CC2)c1c(Cl)ccc(C(F)(F)F)c1Cl,inactive
10,c1cc(OCC2CO2)ccc1Cc1ccc(OCC2CO2)cc1 (configuration not stated),inactive
11,Cc1cc(C2CC2)nc(Nc2ccccc2)n1,inactive
12,NS(=O)(=O)C(F)(F)C(F)(F)C(F)(F)C(F)(F)C(F)(F)C(F)(F)C(F)(F)C(F)(F)F,inactive
13,OC(c1ccc(Cl)cc1)(c1ccc(Cl)cc1)C(Cl)(Cl)Cl,inactive
14,CC(C)(c1ccccc1)c1ccc(O)cc1,inactive
15,O=C1NCN(c2ccccc2)C12CCN(CCCOc1ccc(F)cc1)CC2,inactive
16,Brc1ccc(Oc2ccc(Br)cc2Br)c(Br)c1,inactive

# Experiment: p53 small molecule agonists, cell-based qHTS assay with rat liver microsomes (AID 1963578)
# Settings: HCT-116 p53RE-bla, beta-lactamase ratio, 16 h; series mostly up to 66 µM
# In short: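 Fluorescence from a beta-lactamase reporter under a p53 response element was measured after cells had been incubated 16 h at 37 C with test compound and rat liver microsomes plus NADPH (0.5 mg/mL final each).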
row,Compound,Potency
1,Nc1nc(N)c(N)c(N)n1,inactive
2,O=c1ssc(Cl)c1Cl,inactive
3,CC(C)(C)C(O)/C(=C\c1ccc(Cl)cc1Cl)n1cncn1 (configuration not stated),inactive
4,NC1CCC(CC2CCC(N)CC2)CC1 (configuration not stated),inactive
5,O=[N+]([O-])c1ccc(Oc2ccc(C(F)(F)F)cc2[N+](=O)[O-])cc1,inactive
6,CCCN(CC1CC1)c1c([N+](=O)[O-])cc(C(F)(F)F)cc1[N+](=O)[O-],inactive
7,OCC(c1ccc(Cl)cc1)c1ccc(Cl)cc1,inactive
8,COC(C)(C)CCC[C@H](C)C/C=C/C(C)=C/C(=O)OC(C)C,inactive
9,O=C(N[C@H](c1ccccc1)[C@@H]1CN2CCC1CC2)c1c(Cl)ccc(C(F)(F)F)c1Cl,inactive
10,c1cc(OCC2CO2)ccc1Cc1ccc(OCC2CO2)cc1 (configuration not stated),inactive
11,Cc1cc(C2CC2)nc(Nc2ccccc2)n1,inactive
12,NS(=O)(=O)C(F)(F)C(F)(F)C(F)(F)C(F)(F)C(F)(F)C(F)(F)C(F)(F)C(F)(F)F,inactive
13,CSC(=O)c1c(C(F)F)nc(C(F)(F)F)c(C(=O)SC)c1CC(C)C,inactive
14,OC(c1ccc(Cl)cc1)(c1ccc(Cl)cc1)C(Cl)(Cl)Cl,inactive
15,CC(C)(c1ccccc1)c1ccc(O)cc1,inactive
16,O=C1NCN(c2ccccc2)C12CCN(CCCOc1ccc(F)cc1)CC2,inactive
17,Brc1ccc(Oc2ccc(Br)cc2Br)c(Br)c1,inactive

# Experiment: p53 small molecule agonists, cell-based qHTS assay with human liver microsomes: qHTS cell viability counter screen (AID 1963579); further: nearly all actives have a fitted effect of over 45% in size
# Settings: p53RE-bla HCT-116 viability, ATP luminescence, 16 h, HLM; series mostly up to 66 µM
# In short: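 Seed p53RE-bla cells at 4,000 per well; incubate 5 h at 37 C; add compound, human liver microsomes and NADPH; incubate 16 h at 37 C; add CellTiter-Glo; after 30 min at room temperature, read luminescence.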
row,Compound,Potency
1,Nc1nc(N)c(N)c(N)n1,inactive
2,CCOP(=S)(NC(C)C)Oc1ccccc1C(=O)OC(C)C (configuration not stated),inactive
3,COC(=O)C(C)N(C(=O)c1ccco1)c1c(C)cccc1C (configuration not stated),inactive
4,CCOP(=O)(OCC)Oc1nc(Cl)c(Cl)cc1Cl,inactive
5,O=c1ssc(Cl)c1Cl,inactive
6,CCCN(CCC)c1c([N+](=O)[O-])cc(C(F)(F)F)cc1[N+](=O)[O-],inactive
7,CNC(=O)N(C)c1nc2ccccc2s1,inactive
8,c1ccc2c(c1)cc1ccc3cccc4ccc2c1c34,inactive
9,CC(C)(O)c1cnn2c(-c3ccc(F)c(-c4c(F)cccc4C#N)c3)cnc2n1,inactive
10,CCOc1cc(C(C)(C)C)ccc1C1COC(c2c(F)cccc2F)=N1 (configuration not stated),inactive
11,CC(C)(C)C(O)/C(=C\c1ccc(Cl)cc1Cl)n1cncn1 (configuration not stated),inactive
12,NC1CCC(CC2CCC(N)CC2)CC1 (configuration not stated),inactive
13,O=[N+]([O-])c1ccc(Oc2ccc(C(F)(F)F)cc2[N+](=O)[O-])cc1,inactive
14,CCCN(CC1CC1)c1c([N+](=O)[O-])cc(C(F)(F)F)cc1[N+](=O)[O-],inactive
15,OCC(c1ccc(Cl)cc1)c1ccc(Cl)cc1,inactive
16,COC(C)(C)CCC[C@H](C)C/C=C/C(C)=C/C(=O)OC(C)C,inactive

row,Compound,Potency
1,O=C(N[C@H](c1ccccc1)[C@@H]1CN2CCC1CC2)c1c(Cl)ccc(C(F)(F)F)c1Cl,inactive
2,O=[N+]([O-])c1cc(C(F)(F)F)cc([N+](=O)[O-])c1Cl,inactive
3,c1cc(OCC2CO2)ccc1Cc1ccc(OCC2CO2)cc1 (configuration not stated),inactive
4,Cc1cc(C2CC2)nc(Nc2ccccc2)n1,inactive
5,CN1CCc2cc3c(cc2C1O)OCO3 (configuration not stated),inactive
6,Fc1ccc(Oc2ccnc3cc(Cl)cc(Cl)c23)cc1,inactive
7,Oc1ccc([C@H]2CNCc3c2ccc(O)c3O)cc1O,inactive
8,CCC1(CC)C(=O)N=C(O)NC1=O,inactive
9,CCCCN(CCCC)C(=S)S,inactive
10,NS(=O)(=O)C(F)(F)C(F)(F)C(F)(F)C(F)(F)C(F)(F)C(F)(F)C(F)(F)C(F)(F)F,inactive
11,CSC(=O)c1c(C(F)F)nc(C(F)(F)F)c(C(=O)SC)c1CC(C)C,inactive
12,CCOP(=S)(Oc1ccc([N+](=O)[O-])cc1)c1ccccc1 (configuration not stated),inactive
13,OC(c1ccc(Cl)cc1)(c1ccc(Cl)cc1)C(Cl)(Cl)Cl,inactive
14,Brc1ccc(Oc2ccc(Br)cc2Br)c(Br)c1,inactive
15,CCOC(=O)CCN(SN(C)C(=O)Oc1cccc2c1OC(C)(C)C2)C(C)C,inactive
